# Data reported in PubChem BioAssay (EPA / NIEHS).
# Inconclusive results are not listed. Activity calls are given as the source filed them. Rule for the calls, unless noted: active = hit-call score of the fitted dose curve at least 0.9, where 1 is the maximum; inconclusive = response in the unintended direction; inactive = score below 0.9.
# Columns and labels:
# [1] = read-out: Intercellular Adhesion Molecule 1 (ICAM1), ICAM1 (gene 3383); experiment: BSK_3C_ICAM1: BioMAP Diversity Plus: 3C Assay for Intercellular Adhesion Molecule 1 (ICAM1) Biomarker Activity (AID 2283003; active = hit-call score of the fitted dose curve at least 0.9, where 1 is the maximum; inactive = score below 0.9); conditions: primary human endothelial cells (HUVEC); actives raise or lower the signal
# Procedure, shortened: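 ELISA readout of ICAM1 in human umbilical vein endothelial cells in the 3C system, taken 24 h post-dose. Gain or loss of signal versus DMSO was fitted in both directions, with SRB total-protein staining run in parallel.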
# [2] = target: human Retinoic Acid Receptor beta (RARb), RARB (gene 5915) (UniProt P10826); experiment: ATG_RARb_TRANS: Attagene TRANS-FACTORIAL HepG2 Assay for human Retinoic Acid Receptor beta (AID 2283004)
# Procedure, shortened: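 Induction of reporter mRNA from a chimeric RARb-Gal4 construct was measured by RT-PCR, FAM labelling, HpaI digestion and capillary electrophoresis. Measurements followed 24 h compound treatment of transiently transfected human HepG2 liver cells, with DMSO as baseline.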
# [3] = BSK_3C_Proliferation: Cell Proliferation Assessment in the BioMAP Diversity Plus: 3C Assay (AID 2283006; active = hit-call score of the fitted dose curve at least 0.9, where 1 is the maximum; inactive = score below 0.9); conditions: primary human endothelial cells (HUVEC)
# Procedure, shortened: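 Proliferation as total protein: sulforhodamine B (0.1%) stain of TCA-fixed subconfluent human umbilical vein endothelial cells, absorbance 560 nm, 48 h after dosing. Activity fitted in both directions against DMSO baseline.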
# [4] = target: human Retinoic Acid Receptor gamma (RARg), RARG (gene 5916) (UniProt P13631); experiment: ATG_RARg_TRANS: Attagene TRANS-FACTORIAL HepG2 Assay for human Retinoic Acid Receptor gamma (RARg) (AID 2283009)
# Procedure, shortened: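 Transactivation of exogenous RARg-Gal4 fusion measured as reporter transcript induction after 24 h in transfected HepG2 cells. RNA reverse-transcribed, amplified, fluorescently labeled and resolved by capillary electrophoresis; increase relative to DMSO.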
# [5] = target: human RAR-related Orphan Receptor beta (RORb), RORB (gene 6096) (UniProt Q92753); experiment: ATG_RORb_TRANS: Attagene TRANS-FACTORIAL HepG2 Assay for human RAR-related Orphan Receptor beta (RORb) (AID 2283010)
# Procedure, shortened: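 Read-out is reporter mRNA induction, quantified by RT-PCR with fluorescent capillary electrophoresis, 24 h post-dose in transiently transfected HepG2 expressing exogenous NR-Gal4 chimera. Activity fitted upward versus DMSO.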
# [6] = target: human RAR-related Orphan Receptor gamma (RORg), RORC (gene 6097) (UniProt P51449); experiment: ATG_RORg_TRANS: Attagene TRANS-FACTORIAL HepG2 Assay for human RAR-related Orphan Receptor gamma (RORg) (AID 2283011)
# Procedure, shortened: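 Reporter transcripts from a transfected RORg-GAL4 chimera in HepG2 cells were quantified 24 h after dosing by RT-PCR, 6-FAM labelling, HpaI digestion and capillary electrophoresis; increases over DMSO baseline were fitted.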
# [7] = target: human Thyroid Receptor alpha (THRa1), THRA (gene 7067) (UniProt P10827); experiment: ATG_THRa1_TRANS: Attagene TRANS-FACTORIAL HepG2 Assay for human Thyroid Receptor alpha (THRa1) (AID 2283014)
# Procedure, shortened: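 Transcripts from GAL4-UAS-driven reporters, measured after 24 h compound exposure by RT-PCR plus capillary electrophoresis of 6-FAM-labeled fragments, were fitted for gain of signal relative to DMSO. Cells: transiently transfected HepG2 expressing NR-Gal4 chimeras.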
# [8] = read-out: E-selectin (Homo sapiens) (UniProt P16581); experiment: BSK_3C_Eselectin: BioMAP Diversity Plus: 3C Assay for Eselectin Biomarker Activity (AID 2283015; active = hit-call score of the fitted dose curve at least 0.9, where 1 is the maximum; inactive = score below 0.9;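 note: cell surface E-selectin protein quantified by ELISA 24 h after dosing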); conditions: primary human endothelial cells (HUVEC); actives raise or lower the signal
# Procedure, shortened: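 E-selectin ELISA readout, fitted bidirectionally relative to DMSO, taken 24 h post-dosing in HUVEC cultures of the 3C system. Overt cytotoxicity tracked with sulforhodamine B staining of parallel wells.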
# [9] = read-out: Interleukin-1 alpha (IL1a), IL1A (gene 3552); experiment: BSK_BE3C_IL1a: BioMAP Diversity Plus: BE3C Assay for Interleukin-1 alpha (IL1a) Biomarker Activity (AID 2283016; active = hit-call score of the fitted dose curve at least 0.9, where 1 is the maximum; inactive = score below 0.9); conditions: primary human bronchial epithelial cells; actives raise or lower the signal
# Procedure, shortened: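 IL-1a measured by ELISA after 24 h treatment of human primary bronchial epithelial cells, with gain or loss of signal fitted versus DMSO. Parallel cultures stained with SRB gauge overt cytotoxicity.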
# [10] = read-out: Monocyte Chemoattractant Protein-1 (MCP1), CCL2 (gene 6347); experiment: BSK_3C_MCP1: BioMAP Diversity Plus: 3C Assay for Monocyte Chemoattractant Protein-1 (MCP1) Biomarker Activity (AID 2283017; active = hit-call score of the fitted dose curve at least 0.9, where 1 is the maximum; inactive = score below 0.9); conditions: primary human endothelial cells (HUVEC); actives raise or lower the signal
# Procedure, shortened: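 MCP-1 was measured by ELISA 24 h after dosing in primary HUVEC 3C cultures and fitted in both directions relative to DMSO; cytotoxicity was checked by SRB total-protein staining in parallel wells.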
# [11] = read-out: Monocyte Chemoattractant Protein-1 (MCP1), CCL2 (gene 6347); experiment: BSK_4H_MCP1: BioMAP Diversity Plus: 4H Assay for Monocyte Chemoattractant Protein-1 (MCP1) Biomarker Activity (AID 2283018; active = hit-call score of the fitted dose curve at least 0.9, where 1 is the maximum; inactive = score below 0.9); conditions: primary human endothelial cells (HUVEC); actives raise or lower the signal
# Procedure, shortened: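 ELISA of MCP-1 (CCL2) 24 h after chemical dosing of HUVEC in the BioMAP 4H system. Gain or loss versus DMSO fitted; parallel SRB staining (560 nm) tracked overt cytotoxicity.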
# [12] = read-out: Human Leukocyte Antigen - DR isotype (HLADR), HLA-DRA (gene 3122); experiment: BSK_3C_HLADR: BioMAP Diversity Plus: 3C Assay for Human Leukocyte Antigen - DR isotype (HLADR) Biomarker Activity (AID 2283019; active = hit-call score of the fitted dose curve at least 0.9, where 1 is the maximum; inactive = score below 0.9;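 note: ELISA of cell-surface HLA-DR on HUVEC 24 h after dosing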); conditions: primary human endothelial cells (HUVEC); actives raise or lower the signal
# Procedure, shortened: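 Bidirectional fitting against DMSO was applied to the HLA-DR ELISA signal from human umbilical vein endothelial cells, 24 h post-dose. Cytotoxicity came from parallel SRB total-protein staining; 3C proliferation was counted by SRB at 48 h.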
# [13] = target: human Peroxisome Proliferator-activated Receptor delta (PPARd), PPARD (gene 5467) (UniProt Q03181); experiment: ATG_PPARd_TRANS: Attagene TRANS-FACTORIAL HepG2 Assay for human Peroxisome Proliferator-activated Receptor delta (PPARd) (AID 2283002)
# Procedure, shortened: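 Multiplexed trans-activation format: HepG2 liver cells expressing exogenous NR-Gal4 chimeras and GAL4-UAS reporters were exposed for 24 h. Reporter mRNA was detected by RT-PCR with capillary electrophoresis fluorescence; activity fitted as gain of signal relative to DMSO.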
# [14] = target: Peroxisome proliferator-activated receptor gamma (Homo sapiens) (UniProt P37231); experiment: ATG_PPARg_TRANS: Attagene TRANS-FACTORIAL HepG2 Assay for human Peroxisome Proliferator-activated Receptor-gamma (PPARg) (AID 2283007)
# Procedure, shortened: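 HepG2 cells are transiently transfected with GAL4-UAS reporter units driven by chimeric NR-Gal4 fusions and dosed for 24 h. Reporter mRNA is quantified by RT-PCR, 6-FAM labelling, HpaI digestion and capillary electrophoresis. Induction is scored against DMSO.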
# [15] = target: Nuclear receptor subfamily 1 group I member 2 (Homo sapiens) (UniProt O75469); experiment: ATG_PXR_TRANS: Attagene TRANS-FACTORIAL HepG2 Assay for human Pregnane X Receptor (PXR) (AID 2283008)
# Procedure, shortened: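 Multiplexed TRANS reporter panel in HepG2; this component tracks PXR-Gal4-driven reporter mRNA after 24 h dosing, measured by RT-PCR with capillary electrophoresis fluorescence, fitted against DMSO.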
# [16] = target: Retinoic acid receptor RXR-alpha (Homo sapiens) (UniProt P19793); experiment: ATG_RXRa_TRANS: Attagene TRANS-FACTORIAL HepG2 Assay for human Retinoid X Receptor alpha (RXRa) (AID 2283012)
# Procedure, shortened: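 TRANS format reporting activity of exogenous RXRa-Gal4 chimera in transiently transfected HepG2, 24 h exposure. Reporter transcripts quantified by RT-PCR with capillary electrophoresis, with gain of signal scored relative to DMSO.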
# [17] = target: human Retinoid X Receptor beta (RXRb), RXRB (gene 6257) (UniProt P28702); experiment: ATG_RXRb_TRANS: Attagene TRANS-FACTORIAL HepG2 Assay for human Retinoid X Receptor beta (RXRb) (AID 2283013)
# Procedure, shortened: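 Readout is reporter transcript induction after 24 h dosing. It is measured by RT-PCR of total RNA followed by fluorescent capillary electrophoresis. HepG2 liver cells carry transfected multiple reporter units driven by an exogenous RXRb-Gal4 fusion; activity is relative to DMSO.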
# [18] = target: Retinoic acid receptor alpha (Homo sapiens) (UniProt P10276); experiment: ATG_RARa_TRANS: Attagene TRANS-FACTORIAL HepG2 Assay for human Retinoic Acid Receptor alpha (RARa) (AID 2283005)
# Procedure, shortened: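 HepG2 cells transiently transfected with multiple reporter units expressing chimeric RARα-GAL4 fusion, with GAL4-UAS-driven reporters. After 24 h compound exposure, reporter mRNA induction quantified by RT-PCR and capillary electrophoresis with fluorescent labeling; gain-of-signal fitted relative to DMSO control.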
# Sequence of human Retinoid X Receptor beta (RXRb), RXRB (gene 6257) (P28702 whole entry, looked up, the tested form may be a part): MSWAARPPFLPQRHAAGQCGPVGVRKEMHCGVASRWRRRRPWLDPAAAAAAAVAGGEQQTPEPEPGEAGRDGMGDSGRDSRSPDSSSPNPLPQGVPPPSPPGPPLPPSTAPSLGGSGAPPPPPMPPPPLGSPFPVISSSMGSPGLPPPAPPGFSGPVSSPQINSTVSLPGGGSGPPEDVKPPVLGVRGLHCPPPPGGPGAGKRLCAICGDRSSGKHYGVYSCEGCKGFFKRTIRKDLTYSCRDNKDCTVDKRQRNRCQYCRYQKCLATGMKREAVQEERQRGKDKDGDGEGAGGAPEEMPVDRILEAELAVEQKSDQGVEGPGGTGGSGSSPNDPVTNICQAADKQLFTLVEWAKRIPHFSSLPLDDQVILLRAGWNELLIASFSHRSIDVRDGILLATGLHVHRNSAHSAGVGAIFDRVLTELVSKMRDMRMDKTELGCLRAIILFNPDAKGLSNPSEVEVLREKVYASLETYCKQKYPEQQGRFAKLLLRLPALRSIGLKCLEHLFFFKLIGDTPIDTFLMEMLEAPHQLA
# Sequence of human Retinoic Acid Receptor beta (RARb), RARB (gene 5915) (P10826 whole entry, looked up, the tested form may be a part): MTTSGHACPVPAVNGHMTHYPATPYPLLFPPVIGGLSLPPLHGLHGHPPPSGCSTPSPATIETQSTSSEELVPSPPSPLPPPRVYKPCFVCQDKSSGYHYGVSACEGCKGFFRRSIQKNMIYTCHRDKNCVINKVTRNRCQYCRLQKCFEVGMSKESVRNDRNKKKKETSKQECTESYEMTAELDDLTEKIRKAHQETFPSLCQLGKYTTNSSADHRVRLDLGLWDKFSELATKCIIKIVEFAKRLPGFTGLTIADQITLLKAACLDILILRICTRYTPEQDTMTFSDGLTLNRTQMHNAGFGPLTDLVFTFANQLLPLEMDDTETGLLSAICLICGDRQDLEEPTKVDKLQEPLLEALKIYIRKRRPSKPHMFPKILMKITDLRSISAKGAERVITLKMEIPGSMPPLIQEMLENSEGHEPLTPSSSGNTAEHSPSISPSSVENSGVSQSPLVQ
# Sequence of human Retinoic Acid Receptor gamma (RARg), RARG (gene 5916) (P13631 whole entry, looked up, the tested form may be a part): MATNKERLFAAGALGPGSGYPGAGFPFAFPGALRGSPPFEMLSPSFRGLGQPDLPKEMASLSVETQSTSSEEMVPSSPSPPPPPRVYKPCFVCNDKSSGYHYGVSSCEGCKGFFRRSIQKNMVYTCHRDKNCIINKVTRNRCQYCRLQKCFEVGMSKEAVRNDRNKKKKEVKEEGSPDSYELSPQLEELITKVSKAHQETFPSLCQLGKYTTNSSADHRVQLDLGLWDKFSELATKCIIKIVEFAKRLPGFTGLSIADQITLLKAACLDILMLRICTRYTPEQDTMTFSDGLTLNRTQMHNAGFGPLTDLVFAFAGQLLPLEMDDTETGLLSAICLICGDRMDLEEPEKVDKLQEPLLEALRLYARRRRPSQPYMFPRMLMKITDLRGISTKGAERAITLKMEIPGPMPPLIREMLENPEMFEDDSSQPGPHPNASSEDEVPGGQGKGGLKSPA
# Sequence of Peroxisome proliferator-activated receptor gamma (Homo sapiens) (P37231 whole entry, looked up, the tested form may be a part): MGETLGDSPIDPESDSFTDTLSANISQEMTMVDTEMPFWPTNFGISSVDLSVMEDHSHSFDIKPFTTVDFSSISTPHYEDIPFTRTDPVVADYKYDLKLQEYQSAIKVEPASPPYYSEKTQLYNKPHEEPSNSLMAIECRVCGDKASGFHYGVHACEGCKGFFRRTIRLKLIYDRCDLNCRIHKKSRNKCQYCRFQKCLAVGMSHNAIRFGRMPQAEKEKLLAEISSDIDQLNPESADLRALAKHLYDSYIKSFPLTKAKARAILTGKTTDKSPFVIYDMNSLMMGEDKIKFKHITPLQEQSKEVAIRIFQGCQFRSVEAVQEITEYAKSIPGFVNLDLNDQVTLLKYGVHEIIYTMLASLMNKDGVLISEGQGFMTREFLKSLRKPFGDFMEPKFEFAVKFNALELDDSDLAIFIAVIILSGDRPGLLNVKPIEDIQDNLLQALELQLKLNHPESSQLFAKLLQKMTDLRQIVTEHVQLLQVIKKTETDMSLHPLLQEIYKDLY
# Sequence of human Thyroid Receptor alpha (THRa1), THRA (gene 7067) (P10827 whole entry, looked up, the tested form may be a part): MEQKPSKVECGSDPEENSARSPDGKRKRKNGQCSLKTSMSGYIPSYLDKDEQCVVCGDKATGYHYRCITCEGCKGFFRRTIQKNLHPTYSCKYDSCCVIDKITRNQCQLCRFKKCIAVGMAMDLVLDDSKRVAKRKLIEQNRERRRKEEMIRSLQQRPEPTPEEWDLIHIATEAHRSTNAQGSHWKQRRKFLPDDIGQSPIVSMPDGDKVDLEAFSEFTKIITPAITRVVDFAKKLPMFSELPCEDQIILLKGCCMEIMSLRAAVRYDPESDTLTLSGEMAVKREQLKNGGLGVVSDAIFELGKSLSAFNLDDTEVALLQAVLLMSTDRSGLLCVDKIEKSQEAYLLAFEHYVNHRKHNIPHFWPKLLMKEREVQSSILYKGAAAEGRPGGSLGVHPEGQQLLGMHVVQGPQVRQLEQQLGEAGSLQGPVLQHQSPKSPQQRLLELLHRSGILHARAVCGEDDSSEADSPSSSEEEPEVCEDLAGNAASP
# Sequence of Nuclear receptor subfamily 1 group I member 2 (Homo sapiens) (O75469 whole entry, looked up, the tested form may be a part): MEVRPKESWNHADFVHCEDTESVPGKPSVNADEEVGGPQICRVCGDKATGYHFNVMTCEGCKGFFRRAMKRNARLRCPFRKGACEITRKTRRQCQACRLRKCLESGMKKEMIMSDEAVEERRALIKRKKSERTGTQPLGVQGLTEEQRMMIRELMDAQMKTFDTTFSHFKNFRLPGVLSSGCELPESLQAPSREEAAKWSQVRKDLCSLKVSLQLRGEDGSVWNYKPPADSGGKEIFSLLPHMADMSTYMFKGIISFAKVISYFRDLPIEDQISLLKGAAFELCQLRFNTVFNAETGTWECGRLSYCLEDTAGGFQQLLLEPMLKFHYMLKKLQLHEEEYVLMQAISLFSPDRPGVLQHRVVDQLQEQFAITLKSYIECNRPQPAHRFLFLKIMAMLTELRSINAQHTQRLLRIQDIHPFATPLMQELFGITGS
# Sequence of E-selectin (Homo sapiens) (P16581 whole entry, looked up): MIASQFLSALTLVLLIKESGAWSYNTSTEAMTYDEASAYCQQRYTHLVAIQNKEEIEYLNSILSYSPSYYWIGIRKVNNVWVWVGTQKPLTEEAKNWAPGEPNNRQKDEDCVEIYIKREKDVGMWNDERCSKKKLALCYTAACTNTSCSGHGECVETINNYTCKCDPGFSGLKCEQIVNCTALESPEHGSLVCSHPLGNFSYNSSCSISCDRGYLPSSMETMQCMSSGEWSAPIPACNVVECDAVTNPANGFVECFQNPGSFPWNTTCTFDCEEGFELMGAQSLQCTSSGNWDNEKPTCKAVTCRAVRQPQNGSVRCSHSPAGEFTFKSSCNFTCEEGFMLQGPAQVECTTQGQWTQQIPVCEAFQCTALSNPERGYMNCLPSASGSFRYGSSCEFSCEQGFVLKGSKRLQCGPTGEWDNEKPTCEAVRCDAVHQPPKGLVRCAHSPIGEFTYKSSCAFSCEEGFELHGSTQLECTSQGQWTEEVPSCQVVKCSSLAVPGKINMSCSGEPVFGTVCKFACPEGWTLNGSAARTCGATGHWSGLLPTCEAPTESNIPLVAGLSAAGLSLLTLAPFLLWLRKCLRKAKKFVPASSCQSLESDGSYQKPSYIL
# Sequence of human RAR-related Orphan Receptor gamma (RORg), RORC (gene 6097) (P51449 whole entry, looked up, the tested form may be a part): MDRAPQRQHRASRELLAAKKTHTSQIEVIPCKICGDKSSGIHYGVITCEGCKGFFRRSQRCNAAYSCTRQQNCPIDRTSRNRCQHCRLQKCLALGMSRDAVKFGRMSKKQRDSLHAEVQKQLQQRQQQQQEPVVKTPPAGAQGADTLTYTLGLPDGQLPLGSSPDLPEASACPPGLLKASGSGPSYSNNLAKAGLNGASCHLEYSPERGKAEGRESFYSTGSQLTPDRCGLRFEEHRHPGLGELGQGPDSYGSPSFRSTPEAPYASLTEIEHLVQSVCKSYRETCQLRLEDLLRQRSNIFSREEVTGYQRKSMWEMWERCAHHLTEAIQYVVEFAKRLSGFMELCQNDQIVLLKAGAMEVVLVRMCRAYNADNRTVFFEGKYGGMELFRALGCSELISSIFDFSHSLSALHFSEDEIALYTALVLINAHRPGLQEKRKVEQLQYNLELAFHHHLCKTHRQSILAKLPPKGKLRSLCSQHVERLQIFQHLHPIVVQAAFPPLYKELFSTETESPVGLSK
# Sequence of human Peroxisome Proliferator-activated Receptor delta (PPARd), PPARD (gene 5467) (Q03181 whole entry, looked up, the tested form may be a part): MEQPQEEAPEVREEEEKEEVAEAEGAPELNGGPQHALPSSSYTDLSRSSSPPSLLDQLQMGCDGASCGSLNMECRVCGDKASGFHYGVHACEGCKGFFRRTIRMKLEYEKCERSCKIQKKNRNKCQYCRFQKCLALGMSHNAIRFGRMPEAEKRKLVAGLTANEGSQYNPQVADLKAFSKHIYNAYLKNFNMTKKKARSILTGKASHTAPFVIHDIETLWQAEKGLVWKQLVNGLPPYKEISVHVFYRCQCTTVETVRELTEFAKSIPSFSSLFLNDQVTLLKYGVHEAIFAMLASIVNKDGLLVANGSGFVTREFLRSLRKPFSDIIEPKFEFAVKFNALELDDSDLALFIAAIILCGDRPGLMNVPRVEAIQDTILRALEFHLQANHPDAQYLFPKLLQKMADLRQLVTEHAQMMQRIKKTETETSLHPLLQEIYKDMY
# Sequence of Retinoic acid receptor RXR-alpha (Homo sapiens) (P19793 whole entry, looked up, the tested form may be a part): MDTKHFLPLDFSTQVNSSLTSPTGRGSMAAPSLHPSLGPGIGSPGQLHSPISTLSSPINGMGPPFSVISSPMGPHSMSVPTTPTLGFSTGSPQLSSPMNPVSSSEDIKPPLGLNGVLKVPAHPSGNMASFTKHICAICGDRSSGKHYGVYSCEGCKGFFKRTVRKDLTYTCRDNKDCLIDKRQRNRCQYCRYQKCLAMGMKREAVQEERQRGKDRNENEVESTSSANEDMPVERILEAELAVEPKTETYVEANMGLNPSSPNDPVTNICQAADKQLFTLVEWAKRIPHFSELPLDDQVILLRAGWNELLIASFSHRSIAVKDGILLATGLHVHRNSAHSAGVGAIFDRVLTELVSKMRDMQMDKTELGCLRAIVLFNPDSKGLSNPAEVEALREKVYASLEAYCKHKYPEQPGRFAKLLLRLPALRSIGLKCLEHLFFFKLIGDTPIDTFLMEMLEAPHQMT
smiles,measurement,setting,value
CC(C)C(=O)OCCc1ccccc1,outcome,[1],inactive
same,outcome,[2],inactive
same,outcome,[3],inactive
same,outcome,[4],inactive
same,outcome,[5],inactive
same,outcome,[6],inactive
same,outcome,[7],inactive
same,outcome,[8],inactive
same,outcome,[9],inactive
same,outcome,[10],inactive
same,outcome,[11],inactive
same,outcome,[12],inactive
CC1CC(=O)CC(C)(C)C1 (stereo not drawn),outcome,[13],inactive
same,outcome,[4],inactive
CCOC(=O)CC(=O)c1ccccc1,outcome,[13],inactive
same,outcome,[14],inactive
same,outcome,[15],inactive
same,outcome,[6],inactive
c1ccc(-c2nc3ccccc3[nH]2)cc1,outcome,[13],inactive
same,outcome,[14],inactive
same,AC50,[15],23.4 µM (active)
same,outcome,[16],inactive
same,outcome,[17],inactive
same,outcome,[7],inactive
CCc1occc(=O)c1O,outcome,[13],inactive
same,outcome,[7],inactive
[Cl][Eu]([Cl])[Cl],outcome,[13],inactive
same,outcome,[14],inactive
same,outcome,[15],inactive
same,outcome,[6],inactive
same,outcome,[17],inactive
CCC[Si](OC)(OC)OC,outcome,[2],inactive
same,outcome,[18],inactive
same,outcome,[15],inactive
same,outcome,[4],inactive
same,outcome,[6],inactive
same,outcome,[17],inactive
same,outcome,[7],inactive
N#Cc1ccc(C(c2ccc(C#N)cc2)n2cncn2)cc1,outcome,[13],inactive
same,outcome,[14],inactive
same,outcome,[15],inactive
same,outcome,[4],inactive
same,outcome,[16],inactive
same,outcome,[17],inactive
CC1CCC(C(C)(C)S)C(=O)C1 (stereo not drawn),outcome,[13],inactive
same,AC50,[14],81.1 µM (active)
same,AC50,[15],1.89 µM (active)
same,outcome,[16],inactive
same,outcome,[17],inactive
same,outcome,[7],inactive
N#Cc1ccc(C2CCCc3cncn32)cc1 (stereo not drawn),outcome,[2],inactive
same,outcome,[14],inactive
same,outcome,[15],inactive
same,outcome,[4],inactive
same,outcome,[6],inactive
same,outcome,[16],inactive
Nc1ccc(C(=O)O)cc1,outcome,[1],inactive
same,outcome,[2],inactive
same,outcome,[18],inactive
same,outcome,[3],inactive
same,outcome,[4],inactive
same,outcome,[5],inactive
same,outcome,[6],inactive
same,outcome,[8],inactive
same,outcome,[9],inactive
same,outcome,[10],inactive
same,outcome,[11],inactive
same,outcome,[12],inactive
